# Test results: the supplement of paper PMC11732987, “Enantioselective OTUD7B fragment discovery through chemoproteomics screening and high-throughput optimisation” (Communications Chemistry, 2025)
# Compound: CN(Cc1cccc(Br)c1)C(=O)CCl
# Test: log2 ratio of Biotin-Ahx-Ub-VS probe labelling (compound/DMSO); higher = less target engagement, active = hit call of the paper (q ≤ 0.05, log2 ratio ≤ -1)
# Conditions: compound concentration: 50uM; treatment time: 3 h
# Method in brief: (§1)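 Compound at 50 or 200 µM, or DMSO, was applied for 3 h in triplicate to HEK293T lysate (495 µg per sample, Tris/CHAPS/IGEPAL buffer with protease inhibitors), after which Biotin-Ahx-Ub-VS was added at 0.5 µM final for 1 h. The labelled DUBs were pulled down with NeutrAvidin, digested with LysC and trypsin, and run by diaPASEF LC-MS/MS. Ratios are averaged base-two logs of compound over DMSO from median-normalised label-free quantities by unpaired t-test, counting only proteins with at least 2 unique peptides.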
# UniProt Q70EL1, sequence (Q70EL1 whole entry): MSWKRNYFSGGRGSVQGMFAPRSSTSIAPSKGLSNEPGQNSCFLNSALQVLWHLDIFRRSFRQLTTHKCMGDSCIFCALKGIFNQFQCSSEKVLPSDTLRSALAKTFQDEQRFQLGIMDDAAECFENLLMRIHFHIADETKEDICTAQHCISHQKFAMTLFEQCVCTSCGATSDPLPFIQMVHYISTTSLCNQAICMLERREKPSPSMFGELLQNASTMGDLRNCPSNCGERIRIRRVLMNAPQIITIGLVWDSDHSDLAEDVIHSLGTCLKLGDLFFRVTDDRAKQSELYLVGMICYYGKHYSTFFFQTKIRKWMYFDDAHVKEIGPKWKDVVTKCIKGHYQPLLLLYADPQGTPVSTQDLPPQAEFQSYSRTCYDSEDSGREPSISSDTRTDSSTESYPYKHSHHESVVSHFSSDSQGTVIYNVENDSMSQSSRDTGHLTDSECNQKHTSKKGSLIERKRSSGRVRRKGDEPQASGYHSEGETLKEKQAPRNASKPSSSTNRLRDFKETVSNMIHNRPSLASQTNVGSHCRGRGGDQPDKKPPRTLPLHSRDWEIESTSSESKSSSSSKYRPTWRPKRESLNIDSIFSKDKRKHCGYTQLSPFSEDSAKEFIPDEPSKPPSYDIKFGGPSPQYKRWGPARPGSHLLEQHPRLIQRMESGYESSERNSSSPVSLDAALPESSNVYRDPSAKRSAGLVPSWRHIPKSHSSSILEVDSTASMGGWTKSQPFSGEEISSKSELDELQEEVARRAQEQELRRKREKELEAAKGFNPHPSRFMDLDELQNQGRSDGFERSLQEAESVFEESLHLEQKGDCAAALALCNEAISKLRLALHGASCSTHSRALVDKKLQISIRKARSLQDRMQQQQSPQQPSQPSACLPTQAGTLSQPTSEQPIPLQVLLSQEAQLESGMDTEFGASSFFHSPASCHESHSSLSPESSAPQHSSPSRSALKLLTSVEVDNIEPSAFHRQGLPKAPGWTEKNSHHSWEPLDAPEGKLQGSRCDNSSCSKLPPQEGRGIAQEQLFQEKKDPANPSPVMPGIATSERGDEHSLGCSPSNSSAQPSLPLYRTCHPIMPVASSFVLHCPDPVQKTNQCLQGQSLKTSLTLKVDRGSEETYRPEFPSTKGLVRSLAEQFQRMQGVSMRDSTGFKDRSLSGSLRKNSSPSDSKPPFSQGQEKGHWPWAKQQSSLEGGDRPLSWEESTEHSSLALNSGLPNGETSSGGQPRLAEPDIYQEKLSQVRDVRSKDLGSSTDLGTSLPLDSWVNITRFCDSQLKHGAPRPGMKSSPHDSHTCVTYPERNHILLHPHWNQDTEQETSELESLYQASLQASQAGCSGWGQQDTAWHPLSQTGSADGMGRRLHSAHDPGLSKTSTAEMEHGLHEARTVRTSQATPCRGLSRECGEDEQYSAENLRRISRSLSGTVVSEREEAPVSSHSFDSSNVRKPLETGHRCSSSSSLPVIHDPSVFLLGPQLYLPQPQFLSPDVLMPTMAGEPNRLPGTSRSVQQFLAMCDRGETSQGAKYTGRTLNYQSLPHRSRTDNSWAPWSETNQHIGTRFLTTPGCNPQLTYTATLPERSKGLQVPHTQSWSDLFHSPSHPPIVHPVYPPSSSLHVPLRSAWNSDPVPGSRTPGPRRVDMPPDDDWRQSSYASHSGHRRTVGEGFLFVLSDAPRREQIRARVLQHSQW
# UniProt Q5VVQ6, sequence (Q5VVQ6 whole entry): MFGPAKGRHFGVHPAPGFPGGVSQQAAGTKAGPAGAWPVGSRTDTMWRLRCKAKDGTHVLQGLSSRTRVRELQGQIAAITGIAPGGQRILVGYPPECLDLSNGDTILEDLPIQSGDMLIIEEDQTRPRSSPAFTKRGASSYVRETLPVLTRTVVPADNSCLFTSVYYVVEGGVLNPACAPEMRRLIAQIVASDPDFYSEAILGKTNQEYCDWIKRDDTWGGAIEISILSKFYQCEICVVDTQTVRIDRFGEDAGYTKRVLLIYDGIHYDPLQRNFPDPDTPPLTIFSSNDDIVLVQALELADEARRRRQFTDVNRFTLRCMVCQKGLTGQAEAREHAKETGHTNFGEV
# UniProt Q96FW1, sequence (Q96FW1 whole entry): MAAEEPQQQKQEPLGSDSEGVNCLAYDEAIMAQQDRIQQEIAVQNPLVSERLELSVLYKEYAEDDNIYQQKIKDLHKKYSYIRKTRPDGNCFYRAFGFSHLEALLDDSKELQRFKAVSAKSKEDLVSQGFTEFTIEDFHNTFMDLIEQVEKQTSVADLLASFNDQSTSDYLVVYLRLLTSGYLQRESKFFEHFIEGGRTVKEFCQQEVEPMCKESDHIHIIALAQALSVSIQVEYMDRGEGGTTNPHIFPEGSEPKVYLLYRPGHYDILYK
# UniProt P54578, sequence (P54578 whole entry): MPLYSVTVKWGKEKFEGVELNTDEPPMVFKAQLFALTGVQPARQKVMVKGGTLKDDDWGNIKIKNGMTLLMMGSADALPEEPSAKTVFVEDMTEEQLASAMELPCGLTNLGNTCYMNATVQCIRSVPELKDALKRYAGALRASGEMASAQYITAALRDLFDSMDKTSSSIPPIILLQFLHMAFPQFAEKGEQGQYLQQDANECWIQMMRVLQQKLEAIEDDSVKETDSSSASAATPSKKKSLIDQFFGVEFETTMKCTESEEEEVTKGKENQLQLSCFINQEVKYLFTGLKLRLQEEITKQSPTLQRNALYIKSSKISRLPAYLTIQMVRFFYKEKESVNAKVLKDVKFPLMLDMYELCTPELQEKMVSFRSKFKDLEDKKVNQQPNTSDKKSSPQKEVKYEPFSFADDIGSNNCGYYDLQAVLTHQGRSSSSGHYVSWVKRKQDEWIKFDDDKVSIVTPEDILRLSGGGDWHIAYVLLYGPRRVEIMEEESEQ
# UniProt Q92905, sequence (Q92905 whole entry, looked up): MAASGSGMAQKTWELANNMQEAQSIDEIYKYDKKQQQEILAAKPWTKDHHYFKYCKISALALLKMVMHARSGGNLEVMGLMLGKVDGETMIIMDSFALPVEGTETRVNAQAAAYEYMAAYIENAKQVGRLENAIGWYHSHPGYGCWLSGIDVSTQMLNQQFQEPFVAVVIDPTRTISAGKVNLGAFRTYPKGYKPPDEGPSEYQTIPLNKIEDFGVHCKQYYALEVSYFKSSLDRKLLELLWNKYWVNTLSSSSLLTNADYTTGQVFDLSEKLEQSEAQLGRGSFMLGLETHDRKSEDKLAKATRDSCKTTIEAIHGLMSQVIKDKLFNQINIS
# UniProt Q6GQQ9, sequence (Q6GQQ9 whole entry): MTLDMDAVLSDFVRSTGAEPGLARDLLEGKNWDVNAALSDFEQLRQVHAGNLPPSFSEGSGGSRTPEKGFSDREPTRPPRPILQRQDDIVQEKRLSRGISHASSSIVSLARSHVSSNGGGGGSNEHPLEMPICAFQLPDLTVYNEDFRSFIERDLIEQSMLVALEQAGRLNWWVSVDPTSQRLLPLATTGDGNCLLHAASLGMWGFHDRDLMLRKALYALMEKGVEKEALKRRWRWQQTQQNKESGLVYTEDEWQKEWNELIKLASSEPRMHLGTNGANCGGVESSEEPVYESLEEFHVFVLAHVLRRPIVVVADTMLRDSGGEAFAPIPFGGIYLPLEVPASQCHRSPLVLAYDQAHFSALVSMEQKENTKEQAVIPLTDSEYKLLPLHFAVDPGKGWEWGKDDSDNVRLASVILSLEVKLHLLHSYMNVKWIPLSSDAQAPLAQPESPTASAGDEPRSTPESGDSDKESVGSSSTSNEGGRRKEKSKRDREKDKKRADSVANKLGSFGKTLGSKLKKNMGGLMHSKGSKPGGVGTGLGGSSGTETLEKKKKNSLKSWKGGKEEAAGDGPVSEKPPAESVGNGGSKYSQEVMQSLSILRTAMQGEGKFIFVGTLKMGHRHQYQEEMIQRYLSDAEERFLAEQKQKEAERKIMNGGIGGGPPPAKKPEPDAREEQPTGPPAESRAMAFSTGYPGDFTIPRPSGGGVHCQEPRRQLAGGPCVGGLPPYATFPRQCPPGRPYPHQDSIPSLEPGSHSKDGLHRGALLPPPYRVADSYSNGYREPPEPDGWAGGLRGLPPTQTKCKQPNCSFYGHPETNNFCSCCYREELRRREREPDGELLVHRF
# UniProt Q9UGI0, sequence (Q9UGI0 whole entry): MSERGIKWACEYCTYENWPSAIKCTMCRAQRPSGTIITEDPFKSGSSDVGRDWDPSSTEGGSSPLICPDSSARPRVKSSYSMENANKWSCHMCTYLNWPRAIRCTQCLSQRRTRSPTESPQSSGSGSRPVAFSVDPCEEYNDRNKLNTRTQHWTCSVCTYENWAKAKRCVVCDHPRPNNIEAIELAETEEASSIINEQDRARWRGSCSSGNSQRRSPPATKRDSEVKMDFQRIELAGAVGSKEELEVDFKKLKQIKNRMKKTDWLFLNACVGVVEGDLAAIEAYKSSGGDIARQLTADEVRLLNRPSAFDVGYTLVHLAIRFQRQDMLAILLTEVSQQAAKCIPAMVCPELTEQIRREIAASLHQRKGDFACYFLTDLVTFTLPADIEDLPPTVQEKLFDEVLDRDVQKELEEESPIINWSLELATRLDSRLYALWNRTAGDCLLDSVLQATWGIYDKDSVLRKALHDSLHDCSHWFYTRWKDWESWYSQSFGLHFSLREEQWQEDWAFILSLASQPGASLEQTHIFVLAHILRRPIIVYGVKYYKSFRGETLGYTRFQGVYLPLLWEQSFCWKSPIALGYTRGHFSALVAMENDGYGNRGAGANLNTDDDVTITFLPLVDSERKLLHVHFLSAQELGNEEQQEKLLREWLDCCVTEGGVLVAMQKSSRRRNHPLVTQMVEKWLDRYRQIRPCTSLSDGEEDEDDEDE
# UniProt P62068, sequence (P62068 whole entry): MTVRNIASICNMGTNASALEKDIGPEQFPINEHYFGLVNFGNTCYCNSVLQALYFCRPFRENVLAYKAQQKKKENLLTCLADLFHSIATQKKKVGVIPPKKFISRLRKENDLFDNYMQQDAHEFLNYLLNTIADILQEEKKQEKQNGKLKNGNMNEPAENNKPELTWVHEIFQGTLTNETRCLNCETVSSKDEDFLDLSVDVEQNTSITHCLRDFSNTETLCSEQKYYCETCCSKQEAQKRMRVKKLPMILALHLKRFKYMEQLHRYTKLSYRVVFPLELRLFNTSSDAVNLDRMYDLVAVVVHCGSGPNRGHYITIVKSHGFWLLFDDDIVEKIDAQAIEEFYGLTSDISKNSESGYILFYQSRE
row,Target,log2 ratio of Biotin-Ahx-Ub-VS probe labelling
1,USP54 (UniProt Q70EL1),0.085 (inactive)
2,UniProt Q5T2D3,0.00241 (inactive)
3,USP28 (UniProt Q96RU2),-0.197 (inactive)
4,UniProt Q70EL2,-0.228 (inactive)
5,USP22 (UniProt Q9UPT9),-0.105 (inactive)
6,OTUD6B (UniProt Q8N6M0),-0.133 (inactive)
7,EIF3F (UniProt O00303),-0.146 (inactive)
8,USP36 (UniProt Q9P275),-0.113 (inactive)
9,USP16 (UniProt Q9Y5T5),-0.307 (inactive)
10,UCHL5 (UniProt Q9Y5K5),-0.213 (inactive)
11,OTUD7B (UniProt Q6GQQ9),-0.428 (inactive)
12,USP14 (UniProt P54578),-0.191 (inactive)
13,USP7 (UniProt Q93009),-0.88 (inactive)
14,USP34 (UniProt Q70CQ2),0.504 (inactive)
15,OTUB1 (UniProt Q96FW1),0.0635 (inactive)
16,USP9X (UniProt Q93008),-0.128 (inactive)
17,COPS5 (UniProt Q92905),0.118 (inactive)
18,USP10 (UniProt Q14694),-0.146 (inactive)
19,USP46 (UniProt P62068),-0.406 (inactive)
20,YOD1 (UniProt Q5VVQ6),-0.152 (inactive)
21,BAP1 (UniProt Q92560),-0.773 (inactive)
22,UniProt P51784,0.019 (inactive)
23,USP25 (UniProt Q9UHP3),0.514 (inactive)
24,UniProt Q9UGI0,-0.13 (inactive)

# Same assay, conditions: compound concentration: 200uM; treatment time: 3 h
row,Target,log2 ratio of Biotin-Ahx-Ub-VS probe labelling
1,USP54 (UniProt Q70EL1),-0.845 (inactive)
2,UniProt Q5T2D3,-0.212 (inactive)
3,USP28 (UniProt Q96RU2),-0.68 (inactive)
4,UniProt Q70EL2,-0.814 (inactive)
5,USP22 (UniProt Q9UPT9),0.476 (inactive)
6,OTUD6B (UniProt Q8N6M0),-0.53 (inactive)
7,EIF3F (UniProt O00303),-0.0144 (inactive)
8,USP36 (UniProt Q9P275),-0.219 (inactive)
9,USP16 (UniProt Q9Y5T5),-1.27 (active)
10,UCHL5 (UniProt Q9Y5K5),-0.442 (inactive)
11,OTUD7B (UniProt Q6GQQ9),-1.07 (active)
12,USP14 (UniProt P54578),-0.555 (inactive)
13,USP7 (UniProt Q93009),-1.84 (active)
14,USP34 (UniProt Q70CQ2),0.192 (inactive)
15,OTUB1 (UniProt Q96FW1),0.0164 (inactive)
16,USP9X (UniProt Q93008),-0.446 (inactive)
17,COPS5 (UniProt Q92905),-0.11 (inactive)
18,USP10 (UniProt Q14694),-0.153 (inactive)
19,USP46 (UniProt P62068),-0.773 (inactive)
20,YOD1 (UniProt Q5VVQ6),0.742 (inactive)
21,BAP1 (UniProt Q92560),-2.12 (active)
22,UniProt P51784,-0.0885 (inactive)
23,USP25 (UniProt Q9UHP3),-1.46 (active)
24,UniProt Q9UGI0,-0.336 (inactive)

# Compound: CN(Cc1cccc(OCc2ccccc2C)c1)C(=O)CCl
# Test: as above
# Conditions: compound concentration: 50uM; treatment time: 3 h
# Method in brief: as §1
row,Target,log2 ratio of Biotin-Ahx-Ub-VS probe labelling
1,USP54 (UniProt Q70EL1),-1.29 (active)
2,UniProt Q5T2D3,-0.549 (inactive)
3,USP28 (UniProt Q96RU2),-0.572 (inactive)
4,UniProt Q70EL2,-0.959 (inactive)
5,USP22 (UniProt Q9UPT9),-0.278 (inactive)
6,OTUD6B (UniProt Q8N6M0),-0.59 (inactive)
7,EIF3F (UniProt O00303),-0.201 (inactive)
8,USP36 (UniProt Q9P275),-0.207 (inactive)
9,USP16 (UniProt Q9Y5T5),-0.495 (inactive)
10,UCHL5 (UniProt Q9Y5K5),-0.735 (inactive)
11,OTUD7B (UniProt Q6GQQ9),-0.878 (inactive)
12,USP14 (UniProt P54578),-0.544 (inactive)
13,USP7 (UniProt Q93009),-0.769 (inactive)
14,USP34 (UniProt Q70CQ2),0.154 (inactive)
15,OTUB1 (UniProt Q96FW1),-0.366 (inactive)
16,USP9X (UniProt Q93008),-0.553 (inactive)
17,COPS5 (UniProt Q92905),-0.375 (inactive)
18,USP10 (UniProt Q14694),-0.287 (inactive)
19,USP46 (UniProt P62068),-0.515 (inactive)
20,YOD1 (UniProt Q5VVQ6),-0.555 (inactive)
21,BAP1 (UniProt Q92560),-1.42 (active)
22,UniProt P51784,-0.394 (inactive)
23,USP25 (UniProt Q9UHP3),-1.05 (active)
24,UniProt Q9UGI0,-0.392 (inactive)

# Same assay, conditions: compound concentration: 200uM; treatment time: 3 h
row,Target,log2 ratio of Biotin-Ahx-Ub-VS probe labelling
1,USP54 (UniProt Q70EL1),-0.985 (inactive)
2,UniProt Q5T2D3,-0.332 (inactive)
3,USP28 (UniProt Q96RU2),-0.911 (inactive)
4,UniProt Q70EL2,-0.772 (inactive)
5,USP22 (UniProt Q9UPT9),-0.429 (inactive)
6,OTUD6B (UniProt Q8N6M0),-0.817 (inactive)
7,EIF3F (UniProt O00303),0.0399 (inactive)
8,USP36 (UniProt Q9P275),-0.146 (inactive)
9,USP16 (UniProt Q9Y5T5),-0.496 (inactive)
10,UCHL5 (UniProt Q9Y5K5),-1.33 (active)
11,OTUD7B (UniProt Q6GQQ9),-2.2 (active)
12,USP14 (UniProt P54578),-0.62 (inactive)
13,USP7 (UniProt Q93009),-1.62 (active)
14,USP34 (UniProt Q70CQ2),-0.582 (inactive)
15,OTUB1 (UniProt Q96FW1),0.0592 (inactive)
16,USP9X (UniProt Q93008),-1.59 (active)
17,COPS5 (UniProt Q92905),-0.104 (inactive)
18,USP10 (UniProt Q14694),-0.0982 (inactive)
19,USP46 (UniProt P62068),-0.89 (inactive)
20,YOD1 (UniProt Q5VVQ6),-0.132 (inactive)
21,BAP1 (UniProt Q92560),-3.08 (active)
22,UniProt P51784,-0.417 (inactive)
23,USP25 (UniProt Q9UHP3),-0.67 (inactive)
24,UniProt Q9UGI0,-0.664 (inactive)
